# Screening results deposited in PubChem by several laboratories.
# A selection: hits, their analogues and other compounds. The true share with any hit is near 4.5%.
# Jurkat NFkB inh = lowers PMA/ionomycin-induced NF-kB signal in Jurkat cells; PMA/ionomycin-induced NF-kB luciferase reporter, luminescence; inhibition, % at 4 µM; 0.53% of 330,000 active; AID 435003; in the data active = inhibition above about 50%
# Beta cell apopt = blocks beta cell apoptosis. 0.8% of 300,000 active. INS-1E cytokine-induced death, ATP luminescence, 48 h; percent of positive-control rescue, neutral wells zero. protection from apoptosis, % (no concentration beside the values). AID 435005;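 active = Every replicate reaches about 75%, or at least half do and their mean reaches it too, limit read from the data; inconclusive = At least half of replicates reach the limit but their mean does not; inactive = Under half of replicates reach the limit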;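 also: 0% = cytokine-treated negative control wells and 100% = positive control rescue; higher means more ATP so stronger rescue from cytokine killing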
# 697 NFkB inh = lowers PMA/ionomycin-induced NF-kB signal in 697 B cells; 697 B-cell NF-kB luciferase reporter, 16 h; inhibition, % at 4 µM; 0.33% of 330,000 active; in the data active = inhibition above about 35%
# CSC inhib = blocks cancer stem cells; 1.1% of 300,000 active; inhibition, % at 7.5 µM; cancer stem cell-like cells viability, luminescence; in the data active = inhibition above about 75%; inconclusive = no clear call, values can overlap the other calls; tested in HMLE shEcad cells
# Mdm2 MdmX PPI = disrupts the human Mdm2-MdmX interaction; O15151+Q00987; SaOS-2 split-luciferase Mdm2/MdmX complementation, luminescence; inhibition, % at 8 µM; 3% of 330,000 active; AID 485346;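 active = inhibition of at least 50% at 8 µM in the primary screen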
# Target sequence (O15151 whole entry, looked up): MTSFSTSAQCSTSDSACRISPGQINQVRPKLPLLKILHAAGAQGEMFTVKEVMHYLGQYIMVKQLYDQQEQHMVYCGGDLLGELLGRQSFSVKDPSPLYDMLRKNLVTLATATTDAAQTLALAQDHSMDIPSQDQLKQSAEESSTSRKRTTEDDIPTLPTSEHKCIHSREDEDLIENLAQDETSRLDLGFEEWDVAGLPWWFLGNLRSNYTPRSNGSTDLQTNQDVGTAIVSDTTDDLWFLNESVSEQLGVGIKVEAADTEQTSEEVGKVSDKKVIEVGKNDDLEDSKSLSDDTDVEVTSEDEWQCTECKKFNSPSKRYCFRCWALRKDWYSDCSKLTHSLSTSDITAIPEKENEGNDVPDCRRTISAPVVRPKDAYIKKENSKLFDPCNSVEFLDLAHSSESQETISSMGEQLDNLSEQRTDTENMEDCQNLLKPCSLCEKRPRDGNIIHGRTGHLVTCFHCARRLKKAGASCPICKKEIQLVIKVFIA
# Target sequence (Q00987 whole entry, looked up): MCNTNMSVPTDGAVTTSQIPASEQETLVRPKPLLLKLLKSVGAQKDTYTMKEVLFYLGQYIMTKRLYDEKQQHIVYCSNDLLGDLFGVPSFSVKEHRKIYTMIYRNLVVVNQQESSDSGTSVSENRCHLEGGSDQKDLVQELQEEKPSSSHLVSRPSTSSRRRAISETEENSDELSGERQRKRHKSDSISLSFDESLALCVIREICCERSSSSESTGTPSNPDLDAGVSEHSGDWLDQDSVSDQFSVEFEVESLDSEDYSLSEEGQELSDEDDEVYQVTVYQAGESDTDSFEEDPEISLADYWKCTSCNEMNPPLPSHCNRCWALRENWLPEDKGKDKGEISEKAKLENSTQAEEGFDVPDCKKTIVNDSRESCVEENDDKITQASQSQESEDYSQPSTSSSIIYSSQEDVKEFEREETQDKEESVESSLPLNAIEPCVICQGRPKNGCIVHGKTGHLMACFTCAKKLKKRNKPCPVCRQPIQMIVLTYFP
# Gli-Sufu block = Gli-Sufu pathway antagonism | Sufu-KO-LIGHT fibroblasts, Gli luciferase reporter luminescence | inhibition, % at 5 µM | 0.74% of 340,000 active;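 active = inhibition above about 55%, limit read from the data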;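 also: 0% = DMSO-treated cells and 100% = wells with medium but no cells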
# Gli antag conf = confirmation of Gli-SUFU pathway antagonists | shares compounds with Gli-Sufu block | Sufu-KO-LIGHT cells, Gli luciferase reporter, luminescence | AID 602428 | 40% of 2,500 active | inhibition, % at 5 µM;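 active = mean inhibition at 5 µM reaching about 45%, limit read from the data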;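 also: plate controls were DMSO-treated cells for no effect and wells lacking cells for full effect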
# Gli cytotox = cytotoxic in Gli-SUFU antagonist counter-screen | Sufu-KO-LIGHT cells cytotoxicity, ATP luminescence | cytotoxicity, % at 5 µM | 32% of 2,500 active | AID 651994 | shares compounds with Gli-Sufu block;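 active = mean cytotoxicity at 5 µM above about 25%, limit read from the data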;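 also: cells exposed to compound overnight for roughly 16 to 18 hours; plate controls were DMSO wells with cells for no effect and medium without cells for full effect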
# Wnt3a counter = counter-screen for Gli-SUFU antagonists: Wnt3a reporter inhibition. inhibition, % at 6.25 µM. shares compounds with Gli-Sufu block. AID 651995. 20% of 2,500 active. Wnt-LIGHT cells, Wnt3a-driven luciferase reporter, luminescence;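 active = mean inhibition above about 25%, limit read from the data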
# Numbers without * were called inactive; ? = inconclusive; nt = no result shown.
SMILES,Jurkat NFkB inh,Beta cell apopt,697 NFkB inh,CSC inhib,Mdm2 MdmX PPI,Gli-Sufu block,Gli antag conf,Gli cytotox,Wnt3a counter
CSCCC(NS(=O)(=O)c1ccc(Br)cc1)C(=O)OCC(=O)NC1CC1 (stereo not given),-2,-1,7,4,15,51,17,16,3
Cc1nc(NCCc2ccc(S(N)(=O)=O)cc2)c2c(C)c(C)sc2n1,8,?,-26,18,31,63*,59*,39*,25
Cn1nc(OCC(=O)O)cc1C(F)(F)F,-7,-5,3,-5,15,-3,nt,nt,nt
O=C(O)CN1CCCCCC1=O,11,-8,5,-5,10,-10,nt,nt,nt
CCn1c(SCc2nc3ccccc3c(=O)[nH]2)nc2ccccc21,5,-8,-1,-13,18,56*,13,26*,-24
COc1ccc(/C=C2\SC(=S)N(CCC(=O)N3CCCCC3CCO)C2=O)cc1 (stereo not given),10,-33,0,8,36,7,nt,nt,nt
CC(C(=O)NCCS(=O)(=O)c1ccc(Cl)cc1)S(=O)(=O)c1ccc(Cl)cc1 (stereo not given),-22,-4,-16,-14,1,72*,18,6,5
Cc1c(C(C)(C)C)s/c(=N/S(=O)(=O)c2ccccc2)n1C,-11,-1,2,-1,9,8,nt,nt,nt
C=C(c1ccc2nc(NC(=O)OC)[nH]c2c1)c1cccs1,nt,nt,nt,nt,nt,13,nt,nt,nt
Cc1c(CCOC(=O)C23CC4CC(CC(C)(C4)C2)C3)sc[n+]1Cc1ccccc1,3,34,-17,31,46,55,56*,9,-49
CC(C)CC(=O)NC(NCC1CCCO1)C(Cl)(Cl)Cl (stereo not given),-17,-9,10,2,0,88*,8,9,-10
Cn1nc(-c2ccc(C(=O)N3CCN(Cc4ccccc4)CC3)cc2)c2ccccc2c1=O,10,10,-30,-4,21,53,36,6,9
CC1=C(C(=O)Nc2ccccc2C)C(c2ccc(C)o2)C2=C(CCCC2=O)N1 (stereo not given),-10,-4,-24,-14,-6,97*,15,6,35*
O=C(c1n[nH]c2ccccc12)N1CCN(S(=O)(=O)c2ccc(Cl)cc2)CC1,-4,5,9,nt,1,7,nt,nt,nt
CCC(=O)N1CCc2cc(Br)cc(S(=O)(=O)N3CCC(C(=O)NC(C)(C)C)CC3)c21,18,2,20,nt,1,54,5,19,-39
NC(=O)c1ccc(N2CCN(S(=O)(=O)c3cccs3)CC2)c([N+](=O)[O-])c1,-17,82*,-8,-3,36,56*,65*,14,36*
Cc1nn(C)c(C(=O)NCc2ccc(Cl)cc2)c1Cl,45,?,-32,-6,15,63*,53*,29*,20
COc1ccc(CCNC(=O)c2cc3c(=O)n4ccccc4nc3n(CC3CCCO3)c2=N)cc1 (stereo not given),nt,nt,nt,nt,nt,16,nt,nt,nt
c1ccc(Cc2cc(-c3ccccc3)on2)cc1,-58,-8,-53,0,-11,96*,-68,19,-144
Cc1nnsc1C(=O)NC1CCCc2c1cnn2-c1ccc(C(C)(C)C)cc1 (stereo not given),46,75*,13,31,23,62*,59*,53*,-10
O=S(=O)(Nc1ccc(S(=O)(=O)N2CCCC2)cc1)c1ccccc1Br,-17,9,19,17,23,-5,nt,nt,nt
O=C(CN1CCOCCOCCOCCOCC1)Nc1ccccc1,-22,1,3,-1,-25,96*,20,8,-32
COc1cccc(OCC(O)CN2CCC(CN3C(=O)c4cccc5cccc(c45)C3=O)CC2)c1 (stereo not given),-17,23,-66,13,0,8,nt,nt,nt
O=S(=O)(c1ccc(Br)cc1)c1nc(-c2ccco2)oc1NCC1CCCO1 (stereo not given),14,nt,29,nt,-18,62*,21,15,6
CN(CC(=O)Nc1ccccc1Cl)C(=O)CN1C(=O)C2CC=CCC2C1=O (stereo not given),-5,3,-2,-8,-25,55,5,-1,10
SMILES,Jurkat NFkB inh,Beta cell apopt,697 NFkB inh,CSC inhib,Mdm2 MdmX PPI,Gli-Sufu block,Gli antag conf,Gli cytotox,Wnt3a counter
C=CCOc1ccc(C(=O)c2ccccc2)c(OCC(=O)NC2(C#N)CCCC2)c1,9,8,6,3,-23,7,nt,nt,nt
N#Cc1c(-c2ccccc2)cc(C2CC2)nc1N,-21,nt,-24,-16,6,50,22,24,-14
COc1ccccc1N1C(C)=CC(=C(C#N)c2nc3ccccc3s2)C=C1C,-4,128*,-34,32,37,53,54*,11,38*
COc1ccc(CC(=O)Nc2cccc(S(=O)(=O)N3CCCCCC3)c2)cc1OC,nt,87*,nt,10,nt,53,49*,26*,22
COc1ccc(NC(=O)CC2C(=O)N(C)C(=S)N2CCc2ccc(F)cc2)cc1 (stereo not given),13,2,5,46,2,1,nt,nt,nt
Nc1cc(OCC(F)(F)F)cc([N+](=O)[O-])c1,1,-4,-13,11,-20,-3,nt,nt,nt
O=C(CN(C(=O)CCC(=O)Nc1nccs1)c1cccc(C(F)(F)F)c1)NCC1CCCO1 (stereo not given),-3,0,5,nt,-11,56*,17,26*,-26
O=C(/C=C/c1ccc(S(=O)(=O)N2CCOCC2)cc1)NCc1ccccc1F,3,4,-34,34,-16,52,33,9,-5
CCOc1ccc(CN(C)CC(=O)Nc2ccc3c(c2)CCC3)cc1OC,-5,-5,-2,nt,2,53,24,22,-30
CCOC(=O)c1ccccc1NC(=O)C1CC(=O)N(C2CCCC2)C1 (stereo not given),nt,nt,nt,nt,nt,5,nt,nt,nt
CC(OC(=O)CCN=C1NS(=O)(=O)c2ccccc21)C(=O)Nc1ccc(F)c(F)c1F (stereo not given),-9,-5,-2,-3,13,-12,nt,nt,nt
COc1ccc(OC)c(C(=O)NC(CC(N)=O)c2ccc(NCCN3CCOCC3)c([N+](=O)[O-])c2)c1 (stereo not given),-25,-4,-12,-18,12,94*,11,9,-23
Nc1ccn(CC(=O)NCCNc2ccc([N+](=O)[O-])cn2)c(=O)n1,-12,8,-13,-33,-5,-8,nt,nt,nt
Cc1ccc(S(=O)(=O)N2CCC(C(=O)N[C@@H](C)C(=O)Nc3ccc4c(c3)OCO4)CC2)cc1,-14,5,-11,7,6,53,21,15,-4
C=C(C)CSc1nnc([C@@H](NC(=O)OC(C)(C)C)C(C)CC)o1 (stereo not given in full),0,0,-32,0,4,94*,20,13,-31
